# Where “and” joins values, the source holds several entries; their conditions need not be identical. Equal values may be shown once. Screen size: about 350,000 compounds; about 5,500 (1.6%) were called active.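 How the source made its calls: active means significant combined selectivity score with lowered wild-type GFP, culture density cut under 30%, mutant RFP and density less affected; inactive means any of these conditions unmet.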 This excerpt belongs to a sample that is enriched for actives.
# Experiment: GFP drop in mixed WT/humanized-ribosome E. coli culture – GFP/RFP fluorescence, OD600, single point, bacterial rRNA inhibitor project, primary screen (AID 720706)
# Details: E. coli WT GFP vs humanized-ribosome RFP mutants, 24 h; GFP signal change (wild-type ribosome): stronger effect = lower value, DMSO median 0, no signal -100; OD600 change: measured here: OD600 growth, DMSO median 0, no signal -100; RFP signal change: measured here: RFP humanized mutant strains, DMSO median 0, no signal -100, concentration not given here
SMILES,GFP signal change (wild-type ribosome),OD600 change,RFP signal change
Cc1cccc(NC(=O)CCn2c(=O)oc3ccccc32)c1,3.5% (inactive),2.74%,-1.45%
CS(=O)(=O)N1CC2(C1)[C@H](c1ccccc1)[C@@H](CO)N2C(=O)c1ccccc1,-2.24% (inactive),8.82%,-1.96%
COc1ccc(NC(=O)N(C)C[C@H]2Oc3ccc(NC(=O)Nc4ccc5c(c4)OCO5)cc3C(=O)N([C@H](C)CO)C[C@H]2C)cc1,0.515% (inactive),4.81%,0.195%
CO[C@@H]1CN(C)C(=O)c2ccc(NC(=O)C3CC3)cc2OC[C@H](C)N(C(C)=O)C[C@H]1C,2.84% (inactive),2.36%,-2.71%
O=S(=O)([N-]c1nc2ccccc2nc1-[n+]1ccc(Cc2ccccc2)cc1)c1ccc(Br)s1,-29.2% (active),-18.6%,-0.481%
C[C@@H]1CN([C@@H](C)CO)C(=O)c2cc(NS(=O)(=O)c3ccccc3)ccc2O[C@@H]1CN(C)Cc1ccc(C(=O)Nc2ccccc2N)cc1,-20.2% (active),-5.29%,5.46%
COc1cccc(CNC(=O)[C@H]2CCCN2C(=O)[C@H]2CCCN2C(=O)c2ccc(F)cc2)c1,2.11% (inactive),11.4%,-3.48%
COc1ccccc1-c1cnc2c(c1)C(=O)N([C@@H](C)CO)C[C@@H](C)[C@@H](CN(C)C(=O)c1cccnc1)O2,4.96% (inactive),-0.255%,-1.54%
CC1CCN(C(=S)NC(=O)c2ccccc2Br)CC1,6.21% (inactive),4.62%,-0.105%
O=C(CN1CCCCC1)NC(=O)Nc1ccccc1F,20.5% (inactive),19.5%,2.38%
CCCNC(=O)N1[C@H](CO)[C@@H]2c3ccccc3N(C(=O)C3CC3)C[C@@H]21,6.32% (inactive),5.65%,0.0995%
S=C(NCc1ccco1)Nc1ccc2c(c1)OCCO2,9.78% (inactive),8.22%,-0.482%
COc1cc(CN2CC3(CN(S(=O)(=O)c4cccs4)C3)c3c(n(C)c4cc(OC)ccc34)[C@H]2CO)cc(OC)c1,4.45% (inactive),-5.95%,-2.78%
O=C(NCCN1CCCCC1)[C@@H]1N[C@@H]2c3ccc(-c4ccccc4)c(=O)n3C[C@@H]2[C@H]1CO,-1.4% (inactive),4.26%,-4%
CNC(=O)C(NC(=O)c1ccccc1)=C(C)C,10.9% (inactive),9.13%,-0.414%
Cc1ccccc1-c1cnc2c(c1)C(=O)N([C@H](C)CO)C[C@@H](C)[C@H](CN(C)C(=O)c1cccnc1)O2,2.61% (inactive),12.8%,-2.14%
O=C(N/N=C/c1ccccn1)c1cccc(NC(=O)c2ccc(Cl)cc2)c1,-12.4% (inactive),-9.16%,-2.65%
Cc1ccc(CNC(=O)Cc2cn(C)c3ccccc23)cc1,-9.46% (inactive),-8.64%,3.4%
O=C(c1ccc(F)cc1)N1CC(=O)N2[C@@H](CO)[C@H](c3ccc(C4=CCCC4)cc3)[C@@H]2C1,4.17% (inactive),4.94%,-0.136%

SMILES,GFP signal change (wild-type ribosome),OD600 change,RFP signal change
COc1ccc(S(=O)(=O)N[C@@H]2CC[C@@H](CC(=O)N3CCC(Cc4ccccc4)CC3)O[C@@H]2CO)cc1,8.03% (inactive),-22.7%,10.2%
CN(C)C(=O)c1cccc(-c2ccc(C3[C@H]4CNC[C@@H]3N4C(=O)Nc3ccccc3F)cc2)c1 (some centres undefined),0.866% (inactive) and 2.44% (inactive),-5.13% and 4.05%,-2.14% and 0.208%
O=C(Cc1cccc2ccccc12)NNC(=O)Nc1ccc(Cl)cc1,-29.7% (active),-2%,-3.61%
C[C@@H]1CN([C@@H](C)CO)S(=O)(=O)c2ccc(C#CCN(C)C)cc2O[C@@H]1CN(C)S(=O)(=O)c1cccc(F)c1,-0.828% (inactive),-6.54%,0.409%
CCOC(=O)c1ccn(S(=O)(=O)c2ccc(C)cc2)c1-c1ccccc1,-4.05% (inactive),-26.5%,-5.7%
Cc1cc(C)n2nc(C(=O)N3CCN(Cc4ccc5c(c4)OCO5)CC3)nc2n1,6.71% (inactive),4.13%,-0.674%
COc1ccc(-n2cnnc2SCC(=O)Nc2cccc(S(N)(=O)=O)c2)cc1,5.58% (inactive),7.26%,-1.5%
C[C@H](CO)N1C[C@H](C)[C@H](CN(C)C(=O)Nc2cccc3ccccc23)OCCCC[C@H](C)Oc2ccc(NC(=O)Nc3ccc4c(c3)OCO4)cc2C1=O,2.1% (inactive),5.33%,-1.79%
O=C1C(Sc2cccc(F)c2)=C[C@@]2(O)CC[C@@H](O)[C@]1(Sc1cccc(F)c1)[C@H]2O,-37% (active),-28.5%,-4.19%
COc1ccccc1CCNC(=O)CSc1nnc2ccc(-c3cccnc3)nn12,-2.66% (inactive),7.92%,10.5%
CC(/C=N/NC(=O)c1cc(-c2ccc3ccccc3c2)n[nH]1)=C\c1ccco1,-18.4% (active),-4.31%,6.39%
CCC(=O)N(C)C[C@H]1Oc2cc(/C=C/c3ccccc3)ccc2S(=O)(=O)N([C@H](C)CO)C[C@@H]1C,-13.8% (inactive),-24.1%,1.56%
CCNC(=O)[C@@H]1[C@@H](CO)[C@@H]2Cn3c(ccc(-c4ccncc4)c3=O)[C@@H]2N1Cc1cc(F)ccc1F,2.37% (inactive),8.82%,1.07%
Nc1ccccc1Sc1ccc(C(F)(F)F)cc1[N+](=O)[O-],-36.7% (active),-4.9%,-9.75%
CN(C)CCCNC(=O)C[C@H]1C=C[C@@H](NC(=O)Cc2cccnc2)[C@H](CO)O1,-1.21% (inactive),6.35%,-1.98%
COc1ccccc1-c1n[nH]nc1C1=CC(=O)CC(C)(C)C1,-4.29% (inactive),-12.1%,-0.515%
O=C(NCC[C@@H]1CC[C@@H](NC(=O)c2ccccc2F)[C@H](CO)O1)c1ccc2c(c1)OCO2,0.211% (inactive),0.175%,-1.31%
CCn1c(SCC(=O)Nc2cc(C)c(Cl)cc2OC)nnc1-c1ccco1,-38.4% (inactive),-53.5%,-9.88%
CO[C@@H]1CN(C)C(=O)c2ccc(NC(=O)NC(C)C)cc2OC[C@@H](C)N(C)C[C@H]1C,2.58% (inactive),9.18%,2.18%

# Reference: PubChem BioAssay AID720706 (Broad Institute, 2013)
